Data reported in PubChem BioAssay (NCATS).
Inconclusive results are not listed. Calls of active or inactive are those of the source. Calls come from the whole dose curve; as a rule, active = well fitted inhibition curve with a large enough effect; inconclusive = small, poorly fitted or top-dose-only effect; inactive = flat fitted curve, though single readings scatter.

Experiments:
[1] = tested on: PAD; test: qHTS profiling for inhibitors of Plasmodium falciparum proliferation (AID 504749); note: potency is the fitted concentration of half-maximal effect; settings: P. falciparum in erythrocytes, SYBR Green DNA, 72 h; series mostly up to 28.7 µM
Summary of the method: (§1)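 Each compound contacts P. falciparum-infected red blood cells for 72 h at 37 C; lysis buffer (Tris, EDTA, saponin, Triton X, SYBR Green I) is added and fluorescence measured next morning; values normalized to controls.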

[2] = tested on: PC15; test: as above; settings: P. falciparum in erythrocytes, SYBR Green DNA, 72 h; series mostly up to 28.7 µM
Summary of the method: as §1

[3] = tested on: PC26; test: as above; settings: P. falciparum in erythrocytes, SYBR Green DNA, 72 h; series mostly up to 28.7 µM
Summary of the method: as §1

[4] = tested on: PC49; test: as above; settings: P. falciparum in erythrocytes, SYBR Green DNA, 72 h; series mostly up to 28.7 µM
Summary of the method: as §1

[5] = tested on: TAB109; test: as above; settings: P. falciparum in erythrocytes, SYBR Green DNA, 72 h; series mostly up to 28.7 µM
Summary of the method: as §1

[6] = tested on: TAB113; test: as above; settings: P. falciparum in erythrocytes, SYBR Green DNA, 72 h; series mostly up to 28.7 µM
Summary of the method: as §1

[7] = tested on: W2; test: as above; settings: P. falciparum in erythrocytes, SYBR Green DNA, 72 h; series mostly up to 28.7 µM
Summary of the method: as §1

[8] = tested on: CRL-7250; test: Cytotoxic Profiling of Annotated Libraries Using Quantitative High-Throughput Screening (AID 1296008); settings: Five cell lines viability, CellTiter-Glo ATP luminescence, 48-72 h; max response: hits give low values; note: potency is the fitted concentration of half-maximal effect; for max response: % is set by controls: 0 for no effect and ±100 for the full control effect
Summary of the method: (§2)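 Cells exposed to compounds for 48 or 72 hr at 37 degrees Celsius. Viability read as ATP-coupled luminescence with CellTiter-Glo after 10 min at room temperature.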

[9] = tested on: HaCat; test: as above; settings: Five cell lines viability, CellTiter-Glo ATP luminescence, 48-72 h; max response: hits give low values
Summary of the method: as §2

[10] = tested on: KB-3-1; test: as above; settings: Five cell lines viability, CellTiter-Glo ATP luminescence, 48-72 h; max response: hits give low values
Summary of the method: as §2

[11] = tested on: NIH3T3; test: as above; settings: Five cell lines viability, CellTiter-Glo ATP luminescence, 48-72 h; max response: hits give low values
Summary of the method: as §2

[12] = tested on: MCC-26; test: qHTS assay to identify novel small-molecules to repurpose for Merkel cell carcinoma treatment (AID 1296009); settings: MCC and control cell lines, CellTiter-Glo viability, 72 h; series mostly up to 46 µM
Summary of the method: (§3)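 Dose-response viability screen; 72 hr exposure at 37 degree celsius; CellTiter-Glo added, 10 min room temperature, luminescence read; RLUs scaled between no-cell and DMSO wells.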

[13] = tested on: P94_40; test: qHTS profiling for inhibitors of Plasmodium falciparum proliferation (AID 504749); note: potency is the fitted concentration of half-maximal effect; settings: P. falciparum in erythrocytes, SYBR Green DNA, 72 h; series mostly up to 28.7 µM
Summary of the method: as §1

[14] = tested on: TAB165; test: as above; settings: P. falciparum in erythrocytes, SYBR Green DNA, 72 h; series mostly up to 28.7 µM
Summary of the method: as §1

[15] = tested on: HACAT; test: qHTS assay to identify novel small-molecules to repurpose for Merkel cell carcinoma treatment (AID 1296009); settings: MCC and control cell lines, CellTiter-Glo viability, 72 h; at 44.8 µM (top of the series) unless noted
Summary of the method: as §3

[16] = tested on: MKL-1; test: as above; settings: MCC and control cell lines, CellTiter-Glo viability, 72 h; series mostly up to 46 µM
Summary of the method: as §3

[17] = tested on: SC27B; test: qHTS profiling for inhibitors of Plasmodium falciparum proliferation (AID 504749); note: potency is the fitted concentration of half-maximal effect; settings: P. falciparum in erythrocytes, SYBR Green DNA, 72 h; series mostly up to 28.7 µM
Summary of the method: as §1

[18] = tested on: HEK293; test: Cytotoxic Profiling of Annotated Libraries Using Quantitative High-Throughput Screening (AID 1296008); settings: Five cell lines viability, CellTiter-Glo ATP luminescence, 48-72 h; max response: hits give low values; note: potency is the fitted concentration of half-maximal effect; for max response: % is set by controls: 0 for no effect and ±100 for the full control effect
Summary of the method: as §2

[19] = tested on: MCC-13; test: qHTS assay to identify novel small-molecules to repurpose for Merkel cell carcinoma treatment (AID 1296009); settings: MCC and control cell lines, CellTiter-Glo viability, 72 h; series mostly up to 46 µM
Summary of the method: as §3
Note: nearly all actives have a fitted effect of over 60% in size.

CCCC(C(=O)OCCN(CC)CC)(c1ccccc1)c1ccccc1
inactive: max response [8] -17.9% | max response [9] -7.15% | max response [10] -8.71% | max response [11] -27.5% | Potency [12]
active: Potency [1] 11.2 µM | Potency [2] 10 µM | Potency [3] 12 µM | Potency [4] 7.08 µM | Potency [5] 11.2 µM | Potency [6] 10 µM | Potency [7] 7.57 µM

c1cc(CN2CCCCC2)cc(OCCCNc2nc3ccccc3s2)c1
inactive: max response [8] -17.3% | outcome [9] | max response [10] -9.4% | outcome [15] | Potency [12] | Potency [16]
active: Potency [13] 10 µM | Potency [5] 2.24 µM | Potency [14] 3.98 µM | Potency [7] 4.78 µM

Brc1c(NC2=NCCN2)ccc2nccnc12
inactive: Potency [13] | Potency [4] | Potency [17] | max response [8] -13% | max response [18] -12.5% | max response [11] -5.35% | Potency [19] | Potency [12] | Potency [16]
active: Potency [7] 5.36 µM

C=CCc1ccccc1OCC(O)CNC(C)C (stereo unspecified)
inactive: Potency [4] | max response [8] -1.4% | max response [9] 4.41% | max response [10] 2.54% | max response [11] -0.59% | Potency [19] | Potency [12] | Potency [16]
active: Potency [13] 12.6 µM | Potency [14] 10 µM | Potency [7] 2.39 µM

CN(C)CC/C=C1\c2ccccc2COc2ccccc21
active: Potency [7] 1.2 µM
inactive: Potency [1] | Potency [2] | max response [8] -15.2% | outcome [9] | max response [10] 4.58% | max response [11] 0.829% | outcome [15] | Potency [19] | Potency [12] | Potency [16]

CCCCNc1c(C(=O)OCC)c(C)nc2c1cnn2CC
inactive: Potency [1] | Potency [2] | Potency [3] | Potency [4] | Potency [17] | Potency [5] | Potency [6] | max response [8] -21.3% | max response [9] -1.24% | max response [10] 1.34% | Potency [19] | Potency [12] | Potency [16]

CN/C(=C\[N+](=O)[O-])NCCSCc1ccc(CN(C)C)o1
inactive: max response [18] 0.484% | outcome [9] | max response [11] -4.45% | outcome [15] | Potency [19] | Potency [12]

Nc1nc(N)c2nc(-c3ccccc3)c(N)nc2n1
inactive: Potency [13] | Potency [1] | Potency [2] | Potency [3] | Potency [4] | Potency [17] | Potency [5] | Potency [6] | Potency [14] | max response [8] -19.7% | max response [9] -19.1% | max response [10] -2.1% | Potency [12]

COc1ccc(CCN(C)CCCC(C#N)(c2cc(OC)c(OC)c(OC)c2)C(C)C)cc1OC (stereo unspecified)
active: Potency [7] 2.39 µM
inactive: Potency [2] | Potency [4] | max response [8] -12.1% | outcome [9] | max response [10] -0.362% | max response [11] 0.424% | outcome [15] | Potency [19] | Potency [12] | Potency [16]

Cc1nc2sccn2c(=O)c1CCN1CCC(=C(c2ccc(F)cc2)c2ccc(F)cc2)CC1
active: Potency [13] 11.2 µM | Potency [14] 12.6 µM
inactive: outcome [8] | max response [9] -3.76% | max response [10] -12.7% | max response [11] -6.97% | Potency [19] | Potency [12] | Potency [16]

c1cnc(N2CCN(Cc3ccc4c(c3)OCO4)CC2)nc1
inactive: Potency [13] | Potency [1] | Potency [2] | Potency [3] | Potency [4] | Potency [17] | Potency [5] | Potency [6] | Potency [14] | Potency [7] | max response [8] -1.35% | outcome [9] | max response [10] -6.36% | max response [11] -2.83% | outcome [15] | Potency [19] | Potency [12] | Potency [16]

O=c1[nH]c(=O)n([C@H]2C[C@H](O)[C@@H](CO)O2)cc1Br
inactive: Potency [13] | Potency [1] | Potency [2] | Potency [3] | Potency [4] | Potency [17] | Potency [5] | Potency [6] | Potency [14] | Potency [7] | max response [8] 0.0744% | max response [9] 2.47% | max response [10] 2.61% | max response [11] 1.37% | Potency [19] | Potency [12] | Potency [16]

CCN(CC)CCCN(c1ccccc1)C1Cc2ccccc2C1
inactive: max response [8] 2.42% | outcome [9] | max response [11] -8.45% | outcome [15] | Potency [19] | Potency [12] | Potency [16]
active: Potency [13] 5.01 µM | Potency [1] 4.47 µM | Potency [2] 4.47 µM | Potency [3] 7.57 µM | Potency [4] 3.98 µM | Potency [17] 7.94 µM | Potency [5] 3.55 µM | Potency [6] 3.98 µM | Potency [14] 3.98 µM | Potency [7] 0.601 µM

COC(=O)C1=C(C)NC(C)=C(C(=O)OCCN(C)Cc2ccccc2)C1c1cccc([N+](=O)[O-])c1 (stereo unspecified)
active: Potency [8] 21.1 µM | Potency [18] 11.9 µM | Potency [11] 26.6 µM

C[C@]12CC[C@@H]3c4ccc(O)cc4C[C@@H](CCCCCCCCCS(=O)CCCC(F)(F)C(F)(F)F)[C@H]3[C@@H]1CC[C@@H]2O (stereo partly specified)
inactive: max response [8] -49.4% | max response [9] -6.63% | max response [10] 3.54% | max response [11] -7.29% | Potency [19] | Potency [12] | Potency [16]

CC(N=C(NC#N)Nc1ccncc1)C(C)(C)C (stereo unspecified)
inactive: Potency [13] | Potency [1] | Potency [2] | Potency [3] | Potency [4] | Potency [17] | Potency [5] | Potency [6] | Potency [14] | Potency [7] | outcome [8] | outcome [9] | max response [11] 0.852% | outcome [15] | Potency [19] | Potency [12] | Potency [16]

CCCCCCCC/C=C\CCCCCCCC(=O)NCc1ccc(O)c(OC)c1
inactive: Potency [3] | max response [8] -0.832% | outcome [9] | max response [10] -3.68% | max response [11] -24.7% | outcome [15] | Potency [19] | Potency [12] | Potency [16]
active: Potency [17] 10 µM | Potency [14] 8.91 µM
